# HEK cytotox: Cytotoxic Profiling in HEK 293 Cell Line of Diverse Libraries Using Quantitative High-Throughput Screening; HEK 293 viability, ATP luminescence (CellTiter-Glo), 48-72 h; Potency, µM (highest dose often 115 µM), without a hit: at the top dose activity change, negative = cytotoxicity, most hits filed as inhibitors; hit rate 6.6% among 94,000; note: % is set by controls: 0 for no effect and ±100 for the full control effect; nearly all actives have a fitted effect of over 60% in size
#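 HEK 293 seeded at 250 cells/well receive compound via pintool. After 48 or 72 hr at 37 degree Celsius, 5% CO2 and 95% humidity, CellTiter-Glo is dispensed and luminescence read following 10 min at room temperature.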
# NIH3T3 tox: Cytotoxic Profiling in NIH 3T3 Cell Line of Diverse Libraries Using Quantitative High-Throughput Screening. NIH 3T3 viability, CellTiter-Glo ATP luminescence, 48-72 h. Potency, µM (series often up to 96.7 µM), for inactives: top-dose activity change, negative = cytotoxicity, most hits filed as inhibitors. hit rate 4.3% among 94,000. AID 1345082, 2018; note: % is set by controls: 0 for no effect and ±100 for the full control effect; nearly all actives have a fitted effect of over 55% in size
#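 Cells were seeded at 400 per well, treated with pin-transferred compound, and kept 48 or 72 hr at 37 °C before CellTiter-Glo addition and luminescence imaging of cellular ATP.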
# FLuc inh-1: Firefly luciferase inhibition profiling of diverse chemical library using quantitative high-throughput screening | hit rate 2.5% among 76,000 | Potency, µM (top dose mostly 115 µM), usual class: inhibitors | AID 1347043, 2019 | Luciferin 4-monooxygenase (Photinus pyralis), P08659 | purified P. pyralis luciferase, luminescence, biochemical; note: % is set by controls: 0 for no effect and ±100 for the full control effect; nearly all actives have a fitted effect of over 65% in size
# Target sequence (P08659 whole entry, looked up): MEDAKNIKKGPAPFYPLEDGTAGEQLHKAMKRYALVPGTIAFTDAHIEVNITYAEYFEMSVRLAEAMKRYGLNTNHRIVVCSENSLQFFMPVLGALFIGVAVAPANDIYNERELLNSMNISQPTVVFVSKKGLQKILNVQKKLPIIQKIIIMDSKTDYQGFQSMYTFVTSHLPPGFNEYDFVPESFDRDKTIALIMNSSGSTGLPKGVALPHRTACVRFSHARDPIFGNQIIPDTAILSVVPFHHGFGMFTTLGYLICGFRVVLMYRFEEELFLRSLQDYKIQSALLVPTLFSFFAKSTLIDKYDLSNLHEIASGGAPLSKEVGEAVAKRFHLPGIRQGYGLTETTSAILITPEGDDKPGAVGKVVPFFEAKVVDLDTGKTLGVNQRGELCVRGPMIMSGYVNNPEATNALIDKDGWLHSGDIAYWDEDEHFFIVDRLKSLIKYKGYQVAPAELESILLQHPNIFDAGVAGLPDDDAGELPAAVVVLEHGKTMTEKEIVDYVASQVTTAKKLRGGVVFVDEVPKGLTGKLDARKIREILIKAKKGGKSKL
#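 FLuc 10nM, D-luciferin 10uM, ATP 10uM, Mg acetate 10mM, Tris acetate pH 7.5, Tween/BSA; cpd qHTS; enzyme added last; CCD luminescence.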
# NPR1 antag: Natriuretic polypeptide receptor (hNpr1) antagonism - Primary qHTS. HEK293 hNpr1 GloSensor cGMP, ANP-stimulated luminescence. Potency, µM (highest dose often 46.3 µM), inactives show top-dose activity change, negative = inhibition, most hits filed as inhibitors. hit rate 1.6% among 76,000; calls by dose curve; note: % is set by controls: 0 for no effect and ±100 for the full control effect; nearly all actives have a fitted effect of over 60% in size
#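 HEK293 cells stably expressing human Npr1 and cGMP GloSensor pGS-40F, loaded 2 h with 2% GloSensor reagent, given compound 30 min at room temperature. Luminescence read before and 20 min after 0.1 nM hNppA.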
# FLuc SDR -ATP: Firefly luciferase (FLuc-C-HiBiT) SDR gain of signal screen - without ATP; Potency, µM (series often up to 32.7 µM), for the others: at the top dose activation (signal gain), most hits filed as activators; AID 1963318, 2024; shares compounds with FLuc inh-1; Purified FLuc-C-HiBiT, Nano-Glo HiBiT luminescence, no ATP; hit rate 7.8% among 1,300; note: nearly all actives have a fitted effect of over 55% in size
# FLuc SDR ATP: Firefly luciferase (FLuc-C-HiBiT) SDR gain of signal screen - plus ATP. Potency, µM (titrated, usually from 32.7 µM), for inactives: at the highest dose activation (gain of signal), hits mostly activators. shares compounds with FLuc inh-1. purified FLuc-C-HiBiT + ATP, HiBiT complementation luminescence. hit rate 8.7% among 1,300;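 note: signal reports ligand binding via conformational change of the enzyme rather than luciferase catalysis; % of control where 0% means no effect; nearly all actives have a fitted effect of over 55% in size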
# FLuc inh-2: Firefly luciferase (FLuc-C-HiBiT) enzymatic inhibition screen - Functional assay; shares compounds with FLuc inh-1; purified FLuc-C-HiBiT enzyme, luciferin luminescence; Potency, µM (series often up to 32.7 µM), inactives show at the top dose activity change, negative = inhibition, most hits filed as inhibitors; hit rate 42% among 1,300; note: % is set by controls: 0 for no effect and ±100 for the full control effect; nearly all actives have a fitted effect of over 70% in size
# Active calls of the source: *; i = inactive; ? = inconclusive; . = no result given; [ ] = dose if it differs, or a comment. In the library only some 11% were active in any assay of this set; here they are far more common. Unless noted, calls come from the whole dose curve; as a rule, active = well fitted curve in the direction sought with a large enough effect; inconclusive = small, poorly fitted or top-dose-only effect, or another doubt; inactive = no such curve, though single readings can be large; an effect the other way counts as inactive or inconclusive. Potency is the fitted concentration of half-maximal effect.
SMILES,HEK cytotox,NIH3T3 tox,FLuc inh-1,NPR1 antag,FLuc SDR -ATP,FLuc SDR ATP,FLuc inh-2
COCC(=O)Nc1nc2c(s1)C[C@]1(C)CC[C@@H]3[C@H](OC(=O)[C@H]3C)[C@H]1[C@@H]2C,?,-20.8%[138 µM],0.631µM*,5.62µM*,6.4µM*,4.53µM*,1.61µM*
CCOc1ccccc1C(=O)N1CCC(N2C(=O)CCC2C(=O)NCc2ccccc2)CC1 (stereo not given),-7.5%,-3.3%,i,-0.7%,.,.,.
CCCN1CCc2nc(C(=O)Nc3ccccc3)oc2CC1,.,.,.,.,20.4%[49.3 µM],18.3%[49.3 µM],?
Cc1cccc(C2c3cc(OCc4nc(C(=O)NCC5CC5)co4)ccc3CCN2C(=O)C2CC2)c1 (stereo not given),?,?,i,?,.,.,.
COc1ccc(C(=O)Nc2ncc(-c3ccc(OC)nc3)c3c2OCC3)cc1,-21.0%[172 µM],?,?,-11.1%[70.6 µM],.,.,.
COCC(=O)N1CCCC(C(=O)N2CCC(N3CCCC3=O)CC2)C1 (stereo not given),-2.0%,i,.,.,.,.,.
Cc1ccc(-c2cc3c(=O)n(CCNC(=O)c4ccoc4)ccn3n2)cc1C,?,?,7.08µM*,-12.1%,24.8%,17.0%,?
Cc1ccc(-n2nc(C)c([C@@H]3C=C[C@@H](NC(=O)COCC(=O)O)C3)c2C)cc1Cl,-19.5%[172 µM],-23.3%[174 µM],35.5µM*,0.5%[70.6 µM],10.0%[49.3 µM],9.2%[49.3 µM],-1.4%[49.3 µM]
CC(C)Oc1cccc(-c2cccc(COc3cnc4c(ccn4CC(=O)O)c3)c2)c1,?,-22.6%[138 µM],11.2µM*,3.7%[70.6 µM],7.1%[49.3 µM],4.8%[49.3 µM],18µM*
O=C(Cc1cccc(Cl)c1)N1CCCN(c2ccc3nnc(-c4ccccc4)n3n2)CC1,-19.8%,?,.,.,.,.,.
COCCCn1c(=O)c(C(=O)N2CCN(C(=O)C3CC3)CC2)nc2cccnc21,-0.2%,-6.8%,.,.,.,.,.
Cc1ccc(C)c(CN2C(=O)NC3(CCN(C(=O)c4ccccn4)CC3)C2=O)c1,-15.2%,-6.3%,i,-0.3%,.,.,.
O=C(c1nc2cccnc2n(Cc2ccccc2)c1=O)N1CCN([S+](=O)([O-])c2cccc(C(F)(F)F)c2)CC1,?,-21.6%,.,.,.,.,.
COc1ccc(NC(=O)/C(C#N)=C/c2ccc(C)o2)cc1,.,.,.,.,21.6%,16.7%,?
COc1ccc(-c2nc3ccccc3s2)cc1NC(=O)c1ccccc1F,.,.,.,.,15.0%,7.2%,-15.5%
CCCC1=Nc2cc(C(=O)NCCc3ccc(C)cc3)ccc2Sc2ccc(C)cc21,?,?,i,-3.3%,.,.,.
Cc1cccc(-c2ncc(CN(CCN3CCOCC3)Cc3ccco3)cn2)c1,?,-23.1%,i,5.1%,.,.,.
c1ccc(Nc2ncc(-c3cccnc3)c3c2OCC3)cc1,.,.,.,.,22.1%[65.7 µM],?,?
CCOc1ccc(C(=O)Nc2ccc(-c3nc4ccccc4s3)cc2)cc1[N+](=O)[O-],.,.,.,.,13.2%,8.5%,0.2%
O=C(NC1CCCC1)N1c2ccccc2CC1c1nc(C2CC2)no1 (stereo not given),?,?,20µM*,?,.,.,.
OC(c1nc(Nc2ccc(Oc3ccccc3)cc2)n[nH]1)C1CC1 (stereo not given),?,?,14.1µM*,-21.6%[70.6 µM],17.3%[49.3 µM],11.4%[49.3 µM],?
CCc1cccc2c(C(CC(=O)N3CCCCC3)c3cccc(C)c3)c[nH]c12 (stereo not given),?,-29.5%,i,-6.2%,.,.,.
COc1ccccc1-c1cc(C(=O)N2CCCC2)nn2cccc12,-21.0%,0.9%,.,.,.,.,.
Cc1ccccc1C(=O)N1CCC(CCC(=O)N2CCN(C(C)C)CC2)CC1,-4.5%,-6.4%,.,.,.,.,.
COCCN1CCCC[C@]2(C[C@H](CO)[C@H](c3ccccc3)N2C(=O)c2ccc(OC)cc2)C1=O,-1.2%,?,.,.,.,.,.
SMILES,HEK cytotox,NIH3T3 tox,FLuc inh-1,NPR1 antag,FLuc SDR -ATP,FLuc SDR ATP,FLuc inh-2
O=C(NC1CCN(c2ccnc3ccnn23)C1)c1ccccc1Cl (stereo not given),?,-33.9%[138 µM],.,.,.,.,.
CN(C)c1cccc(NC(=O)c2ccnc(-c3nnc4ccc(N5CCOCC5)nn34)c2)c1,-28.4%,?,i,5.3%,.,.,.
COc1ccc(N2CCN(C(=O)Cn3cccc3-c3nc(-c4ccc5c(c4)OCO5)no3)CC2)cc1,0.7%,0.0%,i,-1.0%,15.3%,11.7%,-3.2%
CC(=O)N1CCC(C2CCN(C(=O)c3cccc(C#N)c3)C2)CC1 (stereo not given),1.7%,-20.4%,.,.,.,.,.
COCCCn1c(=O)c(C(=O)NCc2cccs2)nc2cccnc21,-7.2%,-20.2%,.,.,.,.,.
COc1ccc(CN(C(=O)c2cc3ccccc3oc2=O)C2CCS(=O)(=O)C2)cc1OC (stereo not given),.,.,.,.,19.6%,?,-16.6%
CCc1ccc2oc(-c3ccc(C)c(NC(=O)c4ccc(C#N)cc4F)c3)nc2c1,.,.,.,.,17.0%,13.2%,-14.8%
C[S+](=O)([O-])c1ccc(CC(=O)N2CC(COc3ccccc3)C3(C2)CN(c2ccccc2)C3)cc1 (stereo not given),?,-31.9%,i,-0.3%,.,.,.
CCc1ccc(NC(=O)C2CCN(C(=O)c3ncn4c3COC(c3ccccc3)C4)CC2)cc1 (stereo not given),?,-27.4%,5.01µM*,-16.6%,12.5%,?,3.94µM*
CC(C)c1noc(-c2cn(C3CCN(C(=O)c4ccc[nH]4)CC3)nn2)n1,-15.1%,-9.6%,i,0.0%,.,.,.
O=C(NCCc1ccccc1F)c1nc2sccn2c1Br,?,?,1.58µM*,?,24.0%,?,7µM*
O=C1CC(c2noc(Cc3ccc(Cl)cc3)n2)CN1C1CCCCC1 (stereo not given),70.8µM*,?,i,-17.1%,.,.,.
CSCC(=O)Nc1nc2c(s1)C[C@]1(C)CC[C@@H]3[C@H](OC(=O)[C@H]3C)[C@H]1[C@@H]2C,35.5µM*,100µM*,0.891µM*,7.08µM*,?,?,4.53µM*
CCCn1ncc(N2CCC(C(=O)N3CCN(CC(=O)NCc4ccccc4)CC3)CC2)cc1=O,?,-19.8%,.,.,.,.,.
Cc1c(C(=O)Nc2cccc(-c3nc4ccccc4s3)c2)oc2ccccc12,.,.,.,.,9.5%,10.0%,-25.7%
O=C(NCc1ccncc1)C1CCN(C(=O)c2ncn3c2COC(c2ccc(F)cc2)C3)CC1 (stereo not given),6.7%,i,7.94µM*,1.1%,12.7%,?,?
Cc1ccc(C(=O)COC(=O)c2cc(-c3cccs3)nc3ccccc23)cc1,.,.,.,.,12.0%,11.0%,?
C=CCNC(=O)c1cc2cccnn2n1,-2.0%[230 µM],-5.4%[174 µM],?,17.5%[70.6 µM],.,.,.

# Screening data (PubChem BioAssay)
